GLP-1R inv ag – qHTS of GLP-1 Receptor Inverse Agonists (Inhibition Mode); Glucagon-like peptide 1 receptor (Homo sapiens), P43220; HEK293 GLP-1R CRE-luciferase, luminescence, 24 h; GLP-1R form is constitutively active; Potency, µM (titrated, usually from 38.3 µM), for the others: at the highest dose activity change, negative = inhibition, actives largely listed as inhibitors; 410,000 compounds, 1.6% hits; AID 624417, 2012; also: % is scaled to controls: 0 for no effect and ±100 for the full control effect; nearly all actives have a fitted effect of over 55% in size
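Inverse agonism was detected as reduced cAMP-driven luciferase luminescence after 24 h compound treatment. The cells were HEK293 clones expressing constitutively active human GLP-1R with the reporter. Reporter-only and GPR119 cell lines served as counterscreen controls.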
ClpP mod – qHTS Assay for Activators of ClpP | AID 651965, 2013 | Potency, µM (titrated, usually from 57.5 µM), without a hit: top-dose activity change, negative = active | 340,000 compounds, 1.9% hits | purified B. subtilis ClpP, FRET peptide cleavage, 20 min | ATP-dependent Clp protease proteolytic subunit (Bacillus subtilis (strain 168)), P80244; active = well fitted falling curve with a large enough effect; inconclusive = small, poorly fitted or top-dose-only effect; inactive = no such curve, though single readings can be large or run the other way; also: the source files actives as falling curves though it sought activators and does not explain the sign; nearly all actives have a fitted effect of over 65% in size
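Buffer: 100 mM Tris/HCl pH8, 100 mM KCl, 0.05% low protease BSA, 2.5% glycerol, 0.01% Tween-20. ClpP 10 microg/mL final; 20 min RT; delta FRET normalized to ADEP and DMSO controls.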
GLP1R ag – qHTS of GLP-1 Receptor Agonists; Glucagon-like peptide 1 receptor (Homo sapiens), P43220; HEK293 GLP-1R CRE-luciferase, luminescence, 4-6 h; cells express a hypersensitive GLP-1R form; Potency, µM (top dose mostly 45.6 µM), for the others: at the top dose activation, usual class: activators; 380,000 compounds, 0.007% hits; AID 624172, 2012; also: % of control where 0% means no effect
GLP1R cytotox – qHTS of GLP-1 Receptor Inverse Agonists: Cytotox Screen | AID 624418, 2012 | HEK293 cAMP-luciferase reporter cells, luminescence, 24 h | Potency, µM (series often up to 38.3 µM), for inactives: top-dose activity change, negative = inhibition, most hits filed as inhibitors | 410,000 compounds, 0.13% hits;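 also: loss of luciferase light is scored as toxicity; % is scaled to controls: 0 for no effect and ±100 for the full control effect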
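Compound-treated cells are incubated 24 hr at 37 deg C under 5% CO2 after a 12 hour attachment period, then luciferase detection reagent is added and luminescence is measured following 12 min at room temperature; lowered signal indicates toxicity.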
ClpP inh valid – qHTS Assay for Activators of ClpP: Hit Validation of Inhibitors; shares compounds with ClpP mod; purified B. subtilis ClpP, FRET-FV substrate cleavage, 20 min; Potency, µM (highest dose often 57.5 µM), inactives show top-dose activity change, negative = inhibition, usual class: inhibitors; 470 compounds, 40% hits; also: % is scaled to controls: 0 for no effect and ±100 for the full control effect; nearly all actives have a fitted effect of over 70% in size
Numbers without * were called inactive; ? = inconclusive; · = no result given. This is a sample that favours compounds with a hit; in the whole collection about 3.2% have one here. Unless noted, calls follow the shape of the dose curve; as a rule, active = well fitted curve in the direction sought with a large enough effect; inconclusive = small, poorly fitted or top-dose-only effect, or another doubt; inactive = no such curve, though single readings can be large; an effect the other way counts as inactive or inconclusive. Potency is read from the fitted curve at half-maximal effect.

SMILES	GLP-1R inv ag	ClpP mod	GLP1R ag	GLP1R cytotox	ClpP inh valid
Nc1nc(N2CCN(C(=O)c3ccco3)CC2)nc2ccccc12	21%	4.5µM*	6%	-18%	27µM*
O=C(Nc1ccccc1Sc1ccccc1)c1cnn2c1NC(=C1CC1)C=C2C(F)F	·	-23%	·	·	·
Cc1c(N)nc([C@@H](CC(N)=O)NC[C@H](N)C(N)=O)nc1C(=O)N[C@H](C(=O)N[C@@H](C)[C@@H](O)[C@@H](C)C(=O)N[C@H](C(=O)NCCc1nc(-c2nc(C(=O)NCCCN[C@H](C)c3ccccc3)cs2)cs1)[C@H](C)O)[C@@H](O[C@H]1O[C@@H](CO)[C@H](O)[C@@H](O)[C@H]1O[C@H]1O[C@@H](CO)[C@@H](O)[C@H](OC(N)=O)[C@H]1O)c1cnc[nH]1	·	·	-5%	·	·
CN(C)CCCNc1ncnc2scc(-c3ccccc3)c12	11µM*	·	-4%	0%	·
O=C(C(Cc1ccccc1)N1C(=O)C2C3C=CC(C3)C2C1=O)N1CCCCCC1 (centres undefined)	-16%	1%	3%	-9%	·
O=C(C[n+]1ccncc1)c1cccc([N+](=O)[O-])c1	·	1%	·	·	·
COc1cccc(N2CCN(C(=O)c3c(C)oc4ncnc(N5CCOCC5)c34)CC2)c1	0%	1%	·	-5%	·
O=C(NCCC1=CCCCC1)c1cc(COc2c(F)cccc2F)on1	?	-4%	4%	-13%	·
NC(=O)c1ccc2c(c1)OCCO2	0%	31%	2%	22%	-2%
O=S(=O)(Nc1cccc(-c2cn3cccnc3n2)c1)c1ccc(F)cc1	-16%	4µM*	2%	-9%	24µM*
Cc1ccc(C(=O)Nc2cccc(C(F)(F)F)c2)cc1NC(=O)c1nccnc1N	3%	159%	12%	-15%	?
O=C(NCc1ccccc1Br)c1cccs1	-5%	-1%	-1%	0%	·
C[C@@H]1CCCCO[C@@H](CN(C)C(=O)Nc2ccc3c(c2)OCO3)[C@@H](C)CN([C@H](C)CO)C(=O)c2cc(N(C)C)ccc2O1	8%	-8%	21%	2%	·
CC(C(=O)Nc1ccc2c(c1)OCO2)N(C)CC(=O)Nc1ccc(Cl)cc1 (centres undefined)	?	4%	8%	-15%	·
Cn1c(=O)n(C)c2cc(NS(=O)(=O)c3ccc(C(C)(C)C)cc3)c(NCc3ccccc3)cc21	6%	3.5µM*	·	-15%	22µM*
